Measured values reported in PubChem BioAssay AID1159580 (chemical genetic matrix, 2015).
Values joined by “and” are separate entries in the source; they are usually repeats but may differ in a detail not shown here. Equal values may be shown once. The whole screen tested about 5,500 compounds, of which about 2,000 (36%) were called active. Another 18% or so got no clear call; they are omitted. Rule as the data show it: active = normalized growth mostly below about 0.91 (no sharp cut-off); inconclusive = no clear call, values can overlap the other calls; inactive = mostly above about 0.92. Some of the results follow.

Test: chemical genetic growth profiling, strain panel (AID 1159580);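 also: tested at 20 µM; growth read once vehicle control cultures reached saturation at 30 °C; 1 = growth at the plate median or of vehicle wells; lower values mean less growth of the strain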
Conditions: growth OD

Measured: normalized growth

O=[N+]([O-])c1cc(O)c(O)c([N+](=O)[O-])c1
inactive: S. cerevisiae deletion strains, locus YJL187C, strain SWE1 (second series), stronger effect = lower value 1.02 | S. cerevisiae deletion strains, locus YJL187C, strain SWE1, stronger effect = lower value 1.01 | S. cerevisiae deletion strains, locus YJR075W, strain HOC1, stronger effect = lower value 1.05 | S. cerevisiae deletion strains, locus YKL009W, strain mrt4, stronger effect = lower value 1.01 | S. cerevisiae deletion strains, locus YKL068W, stronger effect = lower value 0.974 | S. cerevisiae deletion strains, locus YKL085W, strain MDH1 (second series), stronger effect = lower value 0.97 | S. cerevisiae deletion strains, locus YKL085W, strain MDH1, stronger effect = lower value 0.97 | S. cerevisiae deletion strains, locus YKL160W, strain elf1, stronger effect = lower value 1 | S. cerevisiae deletion strains, locus YKR001C, strain vps1, stronger effect = lower value 1 | S. cerevisiae deletion strains, locus YKR026C, strain gcn3, stronger effect = lower value 1.01 | S. cerevisiae deletion strains, locus YKR091W, strain srl3, stronger effect = lower value 1.01 | S. cerevisiae deletion strains, locus YLL001W, strain dnm1, stronger effect = lower value 1.01 | S. cerevisiae deletion strains, locus YLL026W, stronger effect = lower value 0.999 | S. cerevisiae deletion strains, locus YLL041C, strain sdh2, stronger effect = lower value 1.01 | S. cerevisiae deletion strains, locus YLR027C, strain aat2, stronger effect = lower value 1.02 | S. cerevisiae deletion strains, locus YLR039C, strain RIC1, stronger effect = lower value 0.958 | S. cerevisiae deletion strains, locus YLR058C, strain SHM2, stronger effect = lower value 1.01 | S. cerevisiae deletion strains, locus YLR102C, strain apc9, stronger effect = lower value 0.98 | S. cerevisiae deletion strains, locus YLR221C, strain rsa3, stronger effect = lower value 1.06 | S. cerevisiae deletion strains, locus YLR258W, strain gsy2, stronger effect = lower value 1.06 | S. cerevisiae deletion strains, locus YLR262C, strain YPT6 (second series), stronger effect = lower value 0.996 | S. cerevisiae deletion strains, locus YLR262C, strain YPT6, stronger effect = lower value 0.959 | S. cerevisiae deletion strains, locus YLR268W, strain sec22, stronger effect = lower value 0.972 | S. cerevisiae deletion strains, locus YLR320W, strain mms22, stronger effect = lower value 1.06 | S. cerevisiae deletion strains, locus YLR330W, strain CHS5, stronger effect = lower value 1.01 | S. cerevisiae deletion strains, locus YLR342W, strain FKS1 (second series), stronger effect = lower value 0.951 | S. cerevisiae deletion strains, locus YLR342W, strain FKS1, stronger effect = lower value 1.01 | S. cerevisiae deletion strains, locus YLR357W, strain rsc2, stronger effect = lower value 1.03 | S. cerevisiae deletion strains, locus YLR370C, strain arc18, stronger effect = lower value 1.01 | S. cerevisiae deletion strains, locus YLR371W, strain rom2, stronger effect = lower value 0.979 | S. cerevisiae deletion strains, locus YLR384C, strain iki3, stronger effect = lower value 1.01 | S. cerevisiae deletion strains, locus YLR418C, strain cdc73, stronger effect = lower value 0.908 | S. cerevisiae deletion strains, locus YML016C, strain PPZ1, stronger effect = lower value 1.01 | S. cerevisiae deletion strains, locus YML032C, strain rad52, stronger effect = lower value 1.01 | S. cerevisiae deletion strains, locus YML120C, strain ndi1, stronger effect = lower value 1.03 | S. cerevisiae deletion strains, locus YML124C, strain tub3, stronger effect = lower value 0.973 | S. cerevisiae deletion strains, locus YMR058W, strain fet3, stronger effect = lower value 1.04 | S. cerevisiae deletion strains, locus YMR078C, strain ctf18, stronger effect = lower value 0.985 | S. cerevisiae deletion strains, locus YMR125W, strain sto1, stronger effect = lower value 1.01 | S. cerevisiae deletion strains, locus YMR129W, stronger effect = lower value 1.01 | S. cerevisiae deletion strains, locus YMR205C, strain PFK2, stronger effect = lower value 1.01 | S. cerevisiae deletion strains, locus YMR223W, strain ubp8, stronger effect = lower value 0.971 | S. cerevisiae deletion strains, locus YMR231W, strain pep5, stronger effect = lower value 1.02 | S. cerevisiae deletion strains, locus YMR263W, strain SAP30, stronger effect = lower value 1.02 | S. cerevisiae deletion strains, locus YMR307W, strain GAS1, stronger effect = lower value 0.97 and 1.01 | S. cerevisiae deletion strains, locus YNL067W, strain RPL9B, stronger effect = lower value 1.02 | S. cerevisiae deletion strains, locus YNL071W, strain lat1, stronger effect = lower value 1.02 | S. cerevisiae deletion strains, locus YNL153C, strain GIM3, stronger effect = lower value 1.04 and 0.971 | S. cerevisiae deletion strains, locus YNL175C, strain NOP13, stronger effect = lower value 0.976 | S. cerevisiae deletion strains, locus YNL197C, strain WHI3, stronger effect = lower value 0.95 | S. cerevisiae deletion strains, locus YNL209W, strain ssb2, stronger effect = lower value 1.02 | S. cerevisiae deletion strains, locus YNL224C, strain SQS1, stronger effect = lower value 0.977 | S. cerevisiae deletion strains, locus YNL233W, strain BNI4, stronger effect = lower value 1 | S. cerevisiae deletion strains, locus YNL248C, strain rpa49, stronger effect = lower value 0.983 | S. cerevisiae deletion strains, locus YNL250W, strain rad50, stronger effect = lower value 0.955 | S. cerevisiae deletion strains, locus YNL271C, strain bni1, stronger effect = lower value 0.978 | S. cerevisiae deletion strains, locus YNL298W, strain CLA4, stronger effect = lower value 0.994 | S. cerevisiae deletion strains, locus YNL307C, strain MCK1, stronger effect = lower value 0.989 | S. cerevisiae deletion strains, locus YNL322C, strain KRE1 (second series), stronger effect = lower value 1.02 | S. cerevisiae deletion strains, locus YNL322C, strain KRE1, stronger effect = lower value 1 and 1.01 | S. cerevisiae deletion strains, locus YNR049C, strain mso1, stronger effect = lower value 1 | S. cerevisiae deletion strains, locus YNR052C, strain pop2, stronger effect = lower value 0.996 | S. cerevisiae deletion strains, locus YOL012C, strain htz1 1.22 | S. cerevisiae deletion strains, locus YOL147C, strain pex11, stronger effect = lower value 0.981 | S. cerevisiae deletion strains, locus YOR001W, strain rrp6, stronger effect = lower value 1.01 | S. cerevisiae deletion strains, locus YOR061W, strain CKA2, stronger effect = lower value 1.01 | S. cerevisiae deletion strains, locus YOR069W, strain VPS5, stronger effect = lower value 1 | S. cerevisiae deletion strains, locus YOR070C, strain gyp1, stronger effect = lower value 1.03 | S. cerevisiae deletion strains, locus YOR080W, strain dia2, stronger effect = lower value 1.02 | S. cerevisiae deletion strains, locus YOR083W, strain WHI5 (second series), stronger effect = lower value 0.992 | S. cerevisiae deletion strains, locus YOR083W, strain WHI5, stronger effect = lower value 1.01 | S. cerevisiae deletion strains, locus YOR106W, strain vam3, stronger effect = lower value 0.983 | S. cerevisiae deletion strains, locus YOR136W, strain idh2, stronger effect = lower value 0.981 | S. cerevisiae deletion strains, locus YOR144C, strain elg1, stronger effect = lower value 0.979 | S. cerevisiae deletion strains, locus YOR184W, strain ser1, stronger effect = lower value 0.985 | S. cerevisiae deletion strains, locus YOR265W, strain rbl2, stronger effect = lower value 1.02 | S. cerevisiae deletion strains, locus YOR270C, strain vph1, stronger effect = lower value 0.989 | S. cerevisiae deletion strains, locus YOR290C, strain snf2, stronger effect = lower value 1.02 | S. cerevisiae deletion strains, locus YOR316C, strain cot1, stronger effect = lower value 0.983 | S. cerevisiae deletion strains, locus YPL051W, strain arl3, stronger effect = lower value 1.04 | S. cerevisiae deletion strains, locus YPL055C, strain LGE1, stronger effect = lower value 1.01 and 1.06 | S. cerevisiae deletion strains, locus YPL078C, strain atp4, stronger effect = lower value 0.992 | S. cerevisiae deletion strains, locus YPL106C, strain sse1, stronger effect = lower value 1.07 | S. cerevisiae deletion strains, locus YPL240C, strain hsp82, stronger effect = lower value 0.995 | S. cerevisiae deletion strains, locus YPR119W, strain clb2, stronger effect = lower value 0.972 | S. cerevisiae deletion strains, locus YPR141C, strain kar3, stronger effect = lower value 0.954 | S. cerevisiae deletion strains, locus YPR163C, strain tif3, stronger effect = lower value 0.985 | S. cerevisiae deletion strains, locus YPR167C, strain met16, stronger effect = lower value 0.971 | S. cerevisiae deletion strains, strain wtn01, stronger effect = lower value 0.984 | S. cerevisiae strains, strain wild type, stronger effect = lower value 1.01
